Test [1] is described as follows: Caspase-3/7 induction in CHO-K1 cells by small molecules, qHTS assay (AID 1346980). Further: nearly all actives have a fitted effect of over 15% in size. In outline: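 Luminescent Caspase-Glo 3/7 read (30min, room temperature) quantified apoptosis induction. Cells were wild-type CHO-K1, treated with compound for 17hr at 37 C and 5% CO2.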
In general terms: Quantitative high-throughput screening tests each substance at several concentrations.

The nature of test [2]: Caspase-3/7 induction in HepG2 cells by small molecules, qHTS cell viability counter screen (AID 1346981). Further: nearly all actives have a fitted effect of over 30% in size. Further: potency means the concentration at half of the fitted maximal effect. On activity change, negative = cytotoxicity: series mostly up to about 92 µM. A digest of the protocol:
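HepG2, WT, 2,000 cells/well; 5 hr pre-incubation 37 C/5% CO2; compound pin-transferred from DMSO; 16 hr exposure; CellTiter-Fluor, 1 hr; fluorescence read.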

Test [3] has as its target Nuclear receptor subfamily 1 group I member 2 (Homo sapiens) (UniProt O75469). The test can be described thus: Human pregnane X receptor (PXR) small molecule agonists, qHTS assay (AID 1346982). Further: nearly all actives have a fitted effect of over 35% in size. Further: potency means the concentration at half of the fitted maximal effect. In outline:
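Luciferase signal from ONE-Glo (30 min, room temperature) measured activation of hPXR-driven CYP3A4 reporter expression in PXR-Luc HepG2 cells treated with compounds for 24 hr at 37 C.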

Test [4] addresses Cytochrome P450 2D6 (Homo sapiens) (UniProt P10635). Kind of test: Cytochrome P450 Family 2 Subfamily D Member 6 (CYP2D6) small molecule antagonists: luciferase reporter qHTS assay (AID 1671196). Further: nearly all actives have a fitted effect of over 50% in size. Further: potency means the concentration at half of the fitted maximal effect. On activity change, negative = inhibition: series mostly up to about 120 µM. In outline:
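Read-out is luminescence from luciferin formed by CYP2D6 turnover of a proluciferin substrate, recorded as relative luminescence units. Reactions ran 1 h at room temperature after NADPH regeneration solution was added.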
In general terms: Reporter assays use an easily measured gene product as a stand-in for the process of interest.

Test [5] deals with Cytochrome P450 2C19 (Homo sapiens) (UniProt P33261). Kind of test: Cytochrome P450 Family 2 Subfamily C Member 19 (CYP2C19) small molecule antagonists: luciferase reporter qHTS assay (AID 1671197). Further: nearly all actives have a fitted effect of over 65% in size. Further: potency means the concentration at half of the fitted maximal effect. On activity change, negative = inhibition: series mostly up to about 120 µM. In outline: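 Relative luminescence units recorded 20 min after the detection reagent stopped a 1 h, 37C CYP2C19 reaction on proluciferin substrate, which was started by NADPH regeneration following 10 min room-temperature compound preincubation; ketoconazole positive control.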

Test [6] deals with Cytochrome P450 1A2 (Homo sapiens) (UniProt P05177). Kind of test: Cytochrome P450 Family 1 Subfamily A Member 2 (CYP1A2) small molecule antagonists: luciferase reporter qHTS assay (AID 1671199). Further: nearly all actives have a fitted effect of over 50% in size. Further: potency means the concentration at half of the fitted maximal effect. On activity change, negative = inhibition: series mostly up to about 120 µM. In outline: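 P450-Glo CYP1A2, 1536-well qHTS: enzyme/proluciferin substrate + cpd (DMSO), 10 min RT; NADPH regen, 1 h RT; detection reagent, 20 min; luminescence, RLU.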
Test [7] deals with Voltage-gated inwardly rectifying potassium channel KCNH2 (Homo sapiens) (UniProt Q12809). The test can be described thus: Human Ether-a-go-go-Related Gene (hERG) channel small molecule antagonists: fluorescence cell-based qHTS assay (AID 1671200). Further: nearly all actives have a fitted effect of over 50% in size. Further: potency means the concentration at half of the fitted maximal effect.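 On activity change, negative = inhibition: hERG-expressing U2OS cells given a thallium stimulus after FluxOR II dye loading; series mostly up to about 77 µM.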 A digest of the protocol: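 Fluorescence at 540 nm emission (480 nm excitation) was recorded kinetically for 2 min at 1-second intervals once the thallium-containing stimulus reached cells previously loaded with FluxOR II dye.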
(In general: Block of hERG is tested as a sign of cardiac risk.)

Test [8] has as its target Cytochrome P450 3A4 (Homo sapiens) (UniProt P08684). Kind of test: Cytochrome P450 Family 3 Subfamily A Member 4 (CYP3A4) small molecule antagonists: luciferase reporter qHTS assay (AID 1671201). Further: nearly all actives have a fitted effect of over 50% in size. Further: potency means the concentration at half of the fitted maximal effect. On activity change, negative = inhibition: series mostly up to about 120 µM. A digest of the protocol:
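qHTS, 1536-well. CYP3A4 + proluciferin substrate, cpd 10 min RT → NADPH regen 1 h RT → detection reagent 20 min → luminescence (RLU). Ketoconazole positive control.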

In test [9] the target is Cytochrome P450 2C9 (Homo sapiens) (UniProt P11712). Kind of test: Cytochrome P450 Family 2 Subfamily C Member 9 (CYP2C9) small molecule antagonists: luciferase reporter qHTS assay (AID 1671198). Further: nearly all actives have a fitted effect of over 50% in size. Further: potency means the concentration at half of the fitted maximal effect. On activity change, negative = inhibition: series mostly up to about 120 µM. A digest of the protocol:
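Enzyme-substrate mix preincubated with compound 10 min at room temperature; reaction started with NADPH regeneration solution, 1 h 37C. Luminescent luciferin product read after 20 min detection reagent.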

The values that follow come from PubChem BioAssay (Tox21).

A number with no mark means an inactive call. Inconclusive results are not listed. Calls of active or inactive are those of the source. The call rests on the fitted dose curve; in most records, active means well fitted curve in the direction sought with a large enough effect in the repeat runs; inconclusive means weak or mixed curves; inactive means no such curve, though single readings can be large; an effect the other way counts as inactive or inconclusive.
On the % scale 0 is the no-effect control and ±100 the full control effect.

Cytochrome P450 2C19 (Homo sapiens), sequence (P33261 whole entry, looked up): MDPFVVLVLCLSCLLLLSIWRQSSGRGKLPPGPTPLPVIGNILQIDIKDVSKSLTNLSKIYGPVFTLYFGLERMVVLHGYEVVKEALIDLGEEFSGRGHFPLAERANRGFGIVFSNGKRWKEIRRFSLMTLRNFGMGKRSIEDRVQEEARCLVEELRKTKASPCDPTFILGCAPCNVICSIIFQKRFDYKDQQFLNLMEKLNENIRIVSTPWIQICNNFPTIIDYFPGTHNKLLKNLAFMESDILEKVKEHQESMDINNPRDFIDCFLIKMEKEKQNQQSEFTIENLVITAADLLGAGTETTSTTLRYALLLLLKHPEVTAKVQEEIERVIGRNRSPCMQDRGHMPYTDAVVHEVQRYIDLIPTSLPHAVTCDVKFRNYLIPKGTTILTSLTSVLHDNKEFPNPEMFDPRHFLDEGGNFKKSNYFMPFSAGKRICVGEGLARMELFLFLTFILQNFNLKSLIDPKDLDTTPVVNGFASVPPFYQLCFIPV
Cytochrome P450 2D6 (Homo sapiens), sequence (P10635 whole entry, looked up): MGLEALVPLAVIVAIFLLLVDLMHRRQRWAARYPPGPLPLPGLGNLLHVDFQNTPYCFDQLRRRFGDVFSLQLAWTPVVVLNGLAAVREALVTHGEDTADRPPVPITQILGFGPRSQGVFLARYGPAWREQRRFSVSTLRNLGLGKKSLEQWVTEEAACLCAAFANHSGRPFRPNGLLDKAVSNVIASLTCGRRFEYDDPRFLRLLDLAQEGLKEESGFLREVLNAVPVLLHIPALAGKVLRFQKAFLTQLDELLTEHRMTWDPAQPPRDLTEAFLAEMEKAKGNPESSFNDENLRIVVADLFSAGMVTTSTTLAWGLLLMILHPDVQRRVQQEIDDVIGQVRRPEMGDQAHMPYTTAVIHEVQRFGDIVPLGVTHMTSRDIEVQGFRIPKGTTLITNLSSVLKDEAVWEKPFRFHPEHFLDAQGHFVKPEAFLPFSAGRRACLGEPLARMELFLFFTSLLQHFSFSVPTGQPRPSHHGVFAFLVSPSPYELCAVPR
Cytochrome P450 3A4 (Homo sapiens), sequence (P08684 whole entry, looked up): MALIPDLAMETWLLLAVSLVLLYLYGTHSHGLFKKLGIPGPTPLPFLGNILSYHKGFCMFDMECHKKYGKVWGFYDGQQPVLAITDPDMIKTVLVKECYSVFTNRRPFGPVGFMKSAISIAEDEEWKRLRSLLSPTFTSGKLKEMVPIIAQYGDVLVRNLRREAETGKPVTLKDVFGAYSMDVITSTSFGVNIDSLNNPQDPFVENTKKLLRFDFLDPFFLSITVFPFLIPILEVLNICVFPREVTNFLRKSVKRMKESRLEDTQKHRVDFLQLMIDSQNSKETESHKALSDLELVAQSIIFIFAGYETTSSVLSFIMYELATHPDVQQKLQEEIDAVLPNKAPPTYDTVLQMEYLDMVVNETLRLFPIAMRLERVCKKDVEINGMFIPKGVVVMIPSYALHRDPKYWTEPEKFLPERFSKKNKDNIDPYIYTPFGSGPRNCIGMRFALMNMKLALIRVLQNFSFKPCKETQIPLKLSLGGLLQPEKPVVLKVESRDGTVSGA
Voltage-gated inwardly rectifying potassium channel KCNH2 (Homo sapiens), sequence (Q12809 whole entry, looked up): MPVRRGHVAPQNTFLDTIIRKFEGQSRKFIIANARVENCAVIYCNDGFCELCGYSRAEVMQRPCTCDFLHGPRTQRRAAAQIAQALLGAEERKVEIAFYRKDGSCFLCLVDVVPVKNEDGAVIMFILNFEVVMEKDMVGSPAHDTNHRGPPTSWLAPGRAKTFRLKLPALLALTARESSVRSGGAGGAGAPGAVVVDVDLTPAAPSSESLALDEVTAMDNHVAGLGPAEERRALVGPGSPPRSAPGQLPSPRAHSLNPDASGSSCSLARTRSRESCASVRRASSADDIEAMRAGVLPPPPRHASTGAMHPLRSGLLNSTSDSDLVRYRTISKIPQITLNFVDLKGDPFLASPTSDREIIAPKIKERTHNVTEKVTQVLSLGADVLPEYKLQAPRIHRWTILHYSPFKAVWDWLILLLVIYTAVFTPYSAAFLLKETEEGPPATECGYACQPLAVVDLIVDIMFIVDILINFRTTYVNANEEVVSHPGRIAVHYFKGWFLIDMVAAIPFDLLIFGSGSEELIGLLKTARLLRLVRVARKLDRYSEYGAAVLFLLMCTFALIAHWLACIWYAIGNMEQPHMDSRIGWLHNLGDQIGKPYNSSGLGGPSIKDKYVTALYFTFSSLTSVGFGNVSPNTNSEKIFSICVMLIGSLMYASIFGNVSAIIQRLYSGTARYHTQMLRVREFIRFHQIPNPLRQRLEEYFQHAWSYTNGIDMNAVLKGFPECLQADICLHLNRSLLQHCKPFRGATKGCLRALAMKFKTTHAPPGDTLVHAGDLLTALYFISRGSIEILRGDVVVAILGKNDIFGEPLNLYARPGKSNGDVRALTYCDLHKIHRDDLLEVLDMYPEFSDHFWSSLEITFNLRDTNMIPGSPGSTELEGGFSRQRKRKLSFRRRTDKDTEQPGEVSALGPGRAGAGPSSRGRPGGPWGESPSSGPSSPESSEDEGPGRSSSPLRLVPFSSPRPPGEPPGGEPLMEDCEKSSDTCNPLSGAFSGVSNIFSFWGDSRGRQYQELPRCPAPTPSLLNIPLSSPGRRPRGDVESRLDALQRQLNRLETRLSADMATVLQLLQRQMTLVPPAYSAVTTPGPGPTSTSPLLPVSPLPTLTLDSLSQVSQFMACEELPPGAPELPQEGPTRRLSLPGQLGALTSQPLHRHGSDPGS
Nuclear receptor subfamily 1 group I member 2 (Homo sapiens), sequence (O75469 whole entry, looked up): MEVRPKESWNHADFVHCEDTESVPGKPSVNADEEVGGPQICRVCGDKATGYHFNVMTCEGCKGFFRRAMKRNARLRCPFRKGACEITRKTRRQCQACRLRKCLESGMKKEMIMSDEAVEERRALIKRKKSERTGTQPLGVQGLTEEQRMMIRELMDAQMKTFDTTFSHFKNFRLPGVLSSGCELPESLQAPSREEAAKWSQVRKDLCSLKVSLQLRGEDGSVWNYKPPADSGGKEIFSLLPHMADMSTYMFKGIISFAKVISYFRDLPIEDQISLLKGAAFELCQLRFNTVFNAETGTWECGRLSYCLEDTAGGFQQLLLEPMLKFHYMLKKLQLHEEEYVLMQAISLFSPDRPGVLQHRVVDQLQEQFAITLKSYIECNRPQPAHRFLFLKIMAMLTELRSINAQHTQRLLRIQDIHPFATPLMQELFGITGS
Cytochrome P450 2C9 (Homo sapiens), sequence (P11712 whole entry, looked up): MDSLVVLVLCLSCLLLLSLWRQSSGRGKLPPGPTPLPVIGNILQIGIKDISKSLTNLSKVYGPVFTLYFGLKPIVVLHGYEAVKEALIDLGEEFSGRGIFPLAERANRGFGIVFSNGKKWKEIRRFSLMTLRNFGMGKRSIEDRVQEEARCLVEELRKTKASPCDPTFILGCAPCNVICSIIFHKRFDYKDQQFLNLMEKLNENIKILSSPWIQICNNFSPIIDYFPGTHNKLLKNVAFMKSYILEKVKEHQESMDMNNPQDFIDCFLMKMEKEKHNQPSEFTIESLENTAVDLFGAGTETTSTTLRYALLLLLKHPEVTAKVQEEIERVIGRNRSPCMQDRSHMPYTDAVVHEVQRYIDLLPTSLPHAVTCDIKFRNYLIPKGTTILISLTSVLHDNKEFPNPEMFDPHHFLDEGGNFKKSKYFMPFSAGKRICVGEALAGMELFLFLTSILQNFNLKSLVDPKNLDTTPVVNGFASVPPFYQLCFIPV
Cytochrome P450 1A2 (Homo sapiens), sequence (P05177 whole entry, looked up): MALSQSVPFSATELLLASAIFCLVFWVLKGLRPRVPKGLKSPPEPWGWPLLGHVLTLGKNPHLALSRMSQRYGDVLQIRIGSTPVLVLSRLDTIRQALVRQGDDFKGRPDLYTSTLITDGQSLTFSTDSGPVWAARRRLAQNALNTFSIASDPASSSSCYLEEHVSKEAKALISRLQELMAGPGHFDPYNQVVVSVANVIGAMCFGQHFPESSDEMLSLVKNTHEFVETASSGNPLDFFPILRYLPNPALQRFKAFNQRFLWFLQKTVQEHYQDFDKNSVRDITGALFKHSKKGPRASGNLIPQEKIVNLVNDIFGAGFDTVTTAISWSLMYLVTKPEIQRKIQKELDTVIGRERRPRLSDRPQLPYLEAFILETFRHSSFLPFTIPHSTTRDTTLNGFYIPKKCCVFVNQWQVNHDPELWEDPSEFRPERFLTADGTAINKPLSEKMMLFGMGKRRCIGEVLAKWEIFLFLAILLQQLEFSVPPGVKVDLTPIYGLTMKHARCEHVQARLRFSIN

For the compound `CC(c1cc(C(C)(C)C)cc(C(C)(C)C)c1O)c1cc(C(C)(C)C)cc(C(C)(C)C)c1O`, the Potency result in [1], in test [2], in test [3], in test [4], in test [6] and in test [7] was “inactive” throughout. The Potency in test [5] was 31.7 µM (active).

Take `COCCC(=O)OC`: the Potency entry in test [1], in test [2], in test [3], in test [4], in test [5] and in test [6] was “inactive” each time. Moreover, the Potency entry in test [7] and in test [8] was “inactive” each time.

`CCOC(=O)[C@H](C)O`: the Potency entry in test [1], in test [2], in [3], in [4], in [5] and in test [6] was “inactive” each time. Besides, the Potency entry in [7] and in [8] was “inactive” throughout.

In the case of `Nc1ccc(F)c([N+](=O)[O-])c1`, the Potency entry in test [1], in [2], in test [3], in [4] and in [8] was “inactive” each time. Besides, in test [5], the Potency was 89.4 µM (active).

For the compound `C/C(=N\[Si](C)(C)C)O[Si](C)(C)C`, the Potency entry in test [1], in [2], in test [3], in test [4], in [5] and in test [7] was “inactive” each time. The Potency entry in [8] was “inactive”.

Turning to `O=C(O)CN(CCCN(CC(=O)O)CC(=O)O)CC(=O)O`, in test [1], the caspase-3/7 activation is 5.17% [at 19 µM]. Besides, the activity change, negative = cytotoxicity in test [2] was -12.2% [at 19 µM]. For the same compound, the activation in test [3] was 1.69% [at 19 µM]. The activity change, negative = inhibition in [4] was 2.09% [at 23.6 µM]; in test [5], -5.87% [at 23.6 µM]; in test [9] it was -3.48% [at 23.6 µM]; in test [8], -1.42% [at 23.6 µM].

Turning to `N#CCCOCCC#N`, the Potency result in [1], in [2], in [3], in [4], in test [5] and in [7] was “inactive” each time. Moreover, in [8], the Potency result is “inactive”.

Consider `NC(=O)c1ccccc1Cl`, for which the Potency result in test [1], in test [2], in [3], in test [4], in test [9] and in [7] was “inactive” throughout. Further, the Potency result in [8] is “inactive”.

Consider `Nc1cc([N+](=O)[O-])ccc1Cl`, for which the Potency result in test [1], in [2], in test [3], in [4], in test [9] and in test [7] was “inactive” each time. Besides, the Potency in test [6] is 17.8 µM (active).

On to `C=C(C)CCO`, for which the Potency entry in test [1], in test [2], in [3], in test [4], in test [5] and in test [6] was “inactive” each time. In addition, the Potency entry in test [7] and in test [8] was “inactive” throughout.

Take `CCC(O)CO` (configuration not stated): the Potency entry in test [1], in test [2], in [3], in test [4], in [5] and in test [6] was “inactive” throughout. In addition, the Potency result in [7] and in [8] was “inactive” each time.

In the case of `C=C[Si](C)(C)Cl`, in test [1], the caspase-3/7 activation was 0.183% [at 8.39 µM]. Further, the activity change, negative = cytotoxicity in test [2] is -0.712% [at 8.39 µM]. For the same compound, the activation in test [3] is 4.97% [at 8.39 µM]. In addition, the activity change, negative = inhibition was 0.847% [at 10.5 µM] in test [4]; -15.5% [at 10.5 µM] in [5]; -1.65% [at 10.5 µM] in test [9]; -2.91% [at 6.97 µM] in [7]; 0.89% [at 10.5 µM] in test [8].

As for `CC1(C)[C@H](C(=O)OCc2cccc(Oc3ccccc3)c2)[C@@H]1C=C(Cl)Cl`, the Potency result in test [1], in test [2], in test [3], in test [4], in test [5] and in [9] was “inactive” throughout. Besides, the Potency entry in test [7] and in test [8] was “inactive” each time.

For `CCn1c2ccccc2c2ccccc21`, the Potency result in [1], in test [2], in [3], in test [4] and in test [8] was “inactive” in each case. Besides, the Potency was 22.4 µM (active) in test [5] and 3.99 µM (active) in test [6].

On to `CCCCCCCCCCCCS(=O)(=O)Cl`, for which the caspase-3/7 activation in [1] is -1.07% [at 19 µM]. Besides, the activity change, negative = cytotoxicity in test [2] was 3.84% [at 19 µM]. In test [3], the activation is 2.36% [at 19 µM]. In addition, the activity change, negative = inhibition in test [4] is -14.2% [at 23.6 µM]; in [5], -3.93% [at 23.6 µM]; in test [9], -14.1% [at 23.6 µM]; in test [7], 1.06% [at 15.8 µM]; in [8] it was -1.36% [at 23.6 µM].

`CCOC(=O)C1=NN(c2ccc(Cl)cc2Cl)C(C)(C(=O)OCC)C1` (configuration not stated): the Potency result in test [1] and in test [2] was “inactive” throughout. The Potency was 54.5 µM (active) in test [3]; 39.9 µM (active) in [4]; 2.52 µM (active) in [5]; 7.1 µM (active) in [9]; 43.6 µM (active) in [7]; 35.6 µM (active) in test [8].

Consider `CC(C=O)c1ccccc1` (configuration not stated), for which the Potency result in test [1], in test [2], in test [3], in test [4], in test [7] and in test [8] was “inactive” each time. For the same compound, in [5], the Potency is 79.6 µM (active).

Consider `CCOC(=O)[C@H](O)[C@@H](O)C(=O)OCC`, for which the Potency entry in test [1], in test [2], in test [3], in test [4], in test [5] and in [9] was “inactive” throughout. In addition, in test [8], the Potency result was “inactive”.

Turning to `C=Cc1ccncc1`, the Potency result in test [1], in test [2], in test [3], in [4], in test [5] and in [7] was “inactive” throughout. Also, the Potency entry in test [8] is “inactive”.

In the case of `CCOc1nc(F)cc2nc(S(=O)(=O)Nc3c(Cl)cccc3C(=O)OC)nn12`, the Potency entry in test [1], in test [2], in [3], in test [4], in test [5] and in test [6] was “inactive” each time. The Potency entry in [7] was “inactive”. In [8], the Potency was 35.6 µM (active).

As for `C/C(=C\c1ccc(C(=O)O)cc1)c1ccc2c(c1)C(C)(C)CCC2(C)C`, the Potency entry in test [1], in [2], in test [3], in [4], in test [9] and in test [7] was “inactive” throughout. In addition, the Potency entry in [8] was “inactive”.

As for `CN(C[C@@H](CC[N+]12CCC(C3CCCCC3)(CC1)CC2)c1ccc(Cl)c(Cl)c1)C(=O)c1cc(C(F)(F)F)cc(C(F)(F)F)c1`, the Potency result in test [1], in test [3] and in test [7] was “inactive” in each case. In addition, the Potency was 68.6 µM (active) in [2]; 15.9 µM (active) in test [4]; 5.64 µM (active) in test [5]; 71 µM (active) in test [6]; 2.24 µM (active) in test [8].

Regarding `CCCC(C)C=O` (configuration not stated), the Potency result in test [1], in [2], in test [3], in test [4], in [5] and in [7] was “inactive” in each case. The Potency result in [8] was “inactive”.

For the compound `O=[N+]([O-])c1ccc(CO)cc1`, the Potency entry in test [1], in test [2], in test [3], in [4], in test [5] and in test [9] was “inactive” throughout. For the same compound, the Potency result in test [7] and in test [8] was “inactive” in each case.

As to `Cc1ccc(C2OC[C@@H]3OC(c4ccc(C)cc4)O[C@H]([C@H](O)CO)[C@@H]3O2)cc1` (some centres not stated), the Potency entry in test [1], in test [2], in test [3], in test [4] and in test [6] was “inactive” each time. For the same compound, the Potency in [5] was 6.33 µM (active).

Take `c1ccc2occc2c1`: the Potency entry in test [1], in [2], in test [3], in test [7] and in test [8] was “inactive” in each case. The Potency in test [4] is 31.7 µM (active); in test [9], 35.6 µM (active); in test [6], 28.3 µM (active).
